Measured values: PubChem BioAssay (EPA / NIEHS)
Calls of active or inactive are those of the source. How the source made its calls: active means hit-call score of the fitted dose curve at least 0.9, where 1 is the maximum; inactive means score below 0.9.

Each compound was assayed on Insulin-like growth factor-binding protein 1 (IGFBP1), IGFBP1 (gene 3484) (assay: LTEA_HepaRG_IGFBP1: Life Technologies and Expression Analysis (LTEA) Assay for Insulin-like growth factor-binding protein 1 (IGFBP1) using HepaRG (AID 2283508)). Conditions: mRNA level, 48 h; actives raise or lower the signal.
Outline: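 HepaRG, 48 h, 8 conc. (max 100 uM, half-log), duplicates, 0.5% DMSO. Readout: TaqMan qRT-PCR, ACTB/GAPDH/POLR2A normalisation. Fit: bidirectional vs DMSO.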

Compound	outcome	AC50
ClC(Cl)=C(c1ccc(Cl)cc1)c1ccc(Cl)cc1	inactive	
CC#Cc1cc(C)nc(Nc2ccccc2)n1		21.9 µM (active)
C=CC(N)=O	inactive	
CCCCCCCCCc1ccc(O)cc1	inactive	
CCC(C)(c1ccc(O)cc1)c1ccc(O)cc1	inactive	
CC(C)(c1ccccc1)c1ccc(O)cc1	inactive	
CCOC(=O)C(O)(c1ccc(Cl)cc1)c1ccc(Cl)cc1	inactive	
CCNc1nc(NC(C)C)nc(SC)n1	inactive	
Nn1cnnc1	inactive	
O=C(O)C(F)(F)C(F)(F)C(F)(F)C(F)(F)C(F)(F)C(F)(F)C(F)(F)C(F)(F)F		86.1 µM (active)
Oc1ccc(C(c2ccc(O)cc2)(C(F)(F)F)C(F)(F)F)cc1		75.9 µM (active)
CCCCCCCCOC(=O)c1ccccc1C(=O)OCCCCCCCC	inactive	

The compounds below were run on Interleukin 6 Receptor (IL6R), IL6R (gene 3570) (assay: LTEA_HepaRG_IL6R: Life Technologies and Expression Analysis (LTEA) Assay for Interleukin 6 Receptor (IL6R) using HepaRG (AID 2283510;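 on AC50: differentiated human HepaRG liver cells in serum-free induction medium; TaqMan qRT-PCR signal normalized to ACTB GAPDH and POLR2A housekeeping genes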)). Conditions: mRNA level, 48 h; actives raise or lower the signal.
Outline: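 IL6R transcript level by qRT-PCR after 48 h chemical exposure (8-point, half-log, max 100 uM, 0.5% DMSO vehicle) of HepaRG cells in serum-free induction medium. Normalized to three housekeeping genes; curves fitted in both directions relative to DMSO.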

Compound	outcome	AC50
Cc1ccccc1O	inactive	
O=NN(c1ccccc1)c1ccccc1	inactive	
Cc1ccccc1CO[C@@H]1C[C@@]2(C(C)C)CC[C@]1(C)O2	inactive	
CCC(C)(CC)c1cc(NC(=O)c2c(OC)cccc2OC)on1	inactive	
CCOCCOC(C)=O	inactive	
CC1=C2C[C@H]3[C@@H](CC=C4C[C@@H](O)CC[C@@]43C)[C@@H]2CC[C@]12O[C@@H]1C[C@H](C)CN[C@H]1[C@H]2C	inactive	
Cc1ccccc1[N+](=O)[O-]	inactive	
CC(c1ccc(O)cc1)(c1ccc(O)cc1)c1ccc(O)cc1		72.7 µM (active)
Cc1cccc([N+](=O)[O-])c1	inactive	
CO/C=C(/C(=O)OC)c1ccccc1COc1cccc(C(F)(F)F)n1	inactive	
C[C@]12CCC(=O)C=C1CC[C@@H]1[C@@H]2CC[C@]2(C)C(=O)CC[C@@H]12	inactive	
Cc1ccc(O)c(C)c1	inactive	
CN(C)CCO	inactive	
O=C(O)C(F)(F)C(F)(F)C(F)(F)C(F)(F)C(F)(F)C(F)(F)C(F)(F)C(F)(F)C(F)(F)F	inactive	
CN(C)c1nc(=O)n(C2CCCCC2)c(=O)n1C	inactive	
CCOP(=S)(OCC)SCSC(C)(C)C	inactive	

Compound	outcome	AC50
Oc1c(Cl)c(Cl)c(Cl)c(Cl)c1Cl		5.66 µM (active)
ClC1=C(Cl)[C@]2(Cl)[C@@H]3[C@@H]4C[C@@H]([C@H]5O[C@@H]45)[C@@H]3[C@@]1(Cl)C2(Cl)Cl		0.00506 µM (active)
O=S(=O)(O)C(F)(F)C(F)(F)C(F)(F)C(F)(F)F	inactive	
CCC(C)c1cc([N+](=O)[O-])cc([N+](=O)[O-])c1O (stereo unspecified)	inactive	
ClC(Cl)=C(c1ccc(Cl)cc1)c1ccc(Cl)cc1	inactive	
CC#Cc1cc(C)nc(Nc2ccccc2)n1	inactive	
C=CC(N)=O	inactive	
CCCCCCCCCc1ccc(O)cc1	inactive	
CCC(C)(c1ccc(O)cc1)c1ccc(O)cc1	inactive	
CC(C)(c1ccccc1)c1ccc(O)cc1	inactive	
CCOC(=O)C(O)(c1ccc(Cl)cc1)c1ccc(Cl)cc1	inactive	
CCNc1nc(NC(C)C)nc(SC)n1		11.7 µM (active)
Nn1cnnc1	inactive	
O=C(O)C(F)(F)C(F)(F)C(F)(F)C(F)(F)C(F)(F)C(F)(F)C(F)(F)C(F)(F)F	inactive	
Oc1ccc(C(c2ccc(O)cc2)(C(F)(F)F)C(F)(F)F)cc1		89.2 µM (active)
CCCCCCCCOC(=O)c1ccccc1C(=O)OCCCCCCCC	inactive	

The compounds below were run on Potassium channel subfamily K member 1 (KCNK1), KCNK1 (gene 3775) (assay: LTEA_HepaRG_KCNK1: Life Technologies and Expression Analysis (LTEA) Assay for Potassium channel subfamily K member 1 (KCNK1) using HepaRG (AID 2283511)). Conditions: mRNA level, 48 h; actives raise or lower the signal.
Outline: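 KCNK1 transcript measured by TaqMan qRT-PCR against three housekeeping genes, after HepaRG cells were treated 48 h with eight half-log concentrations (top 100 uM, 0.5% DMSO). Curves fitted bidirectionally relative to vehicle.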

Compound	outcome	AC50
Cc1ccccc1O	inactive	
O=NN(c1ccccc1)c1ccccc1	inactive	
Cc1ccccc1CO[C@@H]1C[C@@]2(C(C)C)CC[C@]1(C)O2	inactive	
CCC(C)(CC)c1cc(NC(=O)c2c(OC)cccc2OC)on1	inactive	
CCOCCOC(C)=O	inactive	
CC1=C2C[C@H]3[C@@H](CC=C4C[C@@H](O)CC[C@@]43C)[C@@H]2CC[C@]12O[C@@H]1C[C@H](C)CN[C@H]1[C@H]2C	inactive	
Cc1ccccc1[N+](=O)[O-]	inactive	
CC(c1ccc(O)cc1)(c1ccc(O)cc1)c1ccc(O)cc1	inactive	
Cc1cccc([N+](=O)[O-])c1	inactive	
CO/C=C(/C(=O)OC)c1ccccc1COc1cccc(C(F)(F)F)n1		27.8 µM (active)
C[C@]12CCC(=O)C=C1CC[C@@H]1[C@@H]2CC[C@]2(C)C(=O)CC[C@@H]12	inactive	
Cc1ccc(O)c(C)c1	inactive	
CN(C)CCO	inactive	
O=C(O)C(F)(F)C(F)(F)C(F)(F)C(F)(F)C(F)(F)C(F)(F)C(F)(F)C(F)(F)C(F)(F)F	inactive	
CN(C)c1nc(=O)n(C2CCCCC2)c(=O)n1C	inactive	
CCOP(=S)(OCC)SCSC(C)(C)C	inactive	

Compound	outcome	AC50
Oc1c(Cl)c(Cl)c(Cl)c(Cl)c1Cl		34.5 µM (active)
ClC1=C(Cl)[C@]2(Cl)[C@@H]3[C@@H]4C[C@@H]([C@H]5O[C@@H]45)[C@@H]3[C@@]1(Cl)C2(Cl)Cl	inactive	
O=S(=O)(O)C(F)(F)C(F)(F)C(F)(F)C(F)(F)F	inactive	
CCC(C)c1cc([N+](=O)[O-])cc([N+](=O)[O-])c1O (stereo unspecified)		27.5 µM (active)
ClC(Cl)=C(c1ccc(Cl)cc1)c1ccc(Cl)cc1	inactive	
CC#Cc1cc(C)nc(Nc2ccccc2)n1	inactive	
C=CC(N)=O	inactive	
CCCCCCCCCc1ccc(O)cc1	inactive	
CCC(C)(c1ccc(O)cc1)c1ccc(O)cc1	inactive	
CC(C)(c1ccccc1)c1ccc(O)cc1	inactive	
CCOC(=O)C(O)(c1ccc(Cl)cc1)c1ccc(Cl)cc1	inactive	
CCNc1nc(NC(C)C)nc(SC)n1	inactive	
Nn1cnnc1	inactive	
O=C(O)C(F)(F)C(F)(F)C(F)(F)C(F)(F)C(F)(F)C(F)(F)C(F)(F)C(F)(F)F		76 µM (active)
Oc1ccc(C(c2ccc(O)cc2)(C(F)(F)F)C(F)(F)F)cc1	inactive	
CCCCCCCCOC(=O)c1ccccc1C(=O)OCCCCCCCC	inactive	
